The list is not random: actives were taken first. Their share in the collection is about 6.1%.
D1 agonist: human D1 receptor agonism | P21728 | HEK293 T-REx D1 cells, calcium flux, agonist mode | AID 504660 | actives 1% (n = 360,000) | activation, % at 2 µM; in the data active = activation above about 30%
Target sequence (P21728 whole entry, looked up): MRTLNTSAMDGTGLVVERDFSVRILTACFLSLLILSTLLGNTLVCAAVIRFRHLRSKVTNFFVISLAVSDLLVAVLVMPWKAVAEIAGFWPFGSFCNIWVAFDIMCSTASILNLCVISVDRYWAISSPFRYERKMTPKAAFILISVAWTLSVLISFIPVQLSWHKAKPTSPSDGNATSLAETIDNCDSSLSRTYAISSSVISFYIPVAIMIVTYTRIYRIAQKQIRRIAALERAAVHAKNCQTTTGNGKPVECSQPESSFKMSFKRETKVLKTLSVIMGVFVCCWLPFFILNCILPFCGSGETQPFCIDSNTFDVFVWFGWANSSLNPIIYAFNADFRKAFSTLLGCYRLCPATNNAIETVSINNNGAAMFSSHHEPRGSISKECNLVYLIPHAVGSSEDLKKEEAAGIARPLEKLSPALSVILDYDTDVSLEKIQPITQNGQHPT
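Tetracycline-induced HEK293 TREx D1 cells, force-coupled to calcium signalling, were dye-loaded with a no-wash calcium kit. Compound was pin-added after a 10 s baseline. Fluorescence was read kinetically at 1 cycle/s for 180 s, with calcium rises flagged as agonism.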
DRD3 antagonist: D3 dopamine receptor (human) antagonism. D3R cells, DiscoveRx beta-arrestin luminescence, antagonist mode; hits give low values. max response, negative = inhibition, %. AID 652054. actives 2.5% (n = 360,000); in the data active = max response below about -50%; inconclusive = no clear call, values can overlap the other calls
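Cells expressing the human receptor were seeded at 1500 cells/well, incubated overnight at 37 degrees C in 5% CO2, then exposed to library compounds with dopamine controls for 90 minutes at 37 degrees C before luminescent detection.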
D3 ag: D3 dopamine receptor (human) agonism; P35462; D3R DiscoveRx beta-arrestin cells, luminescence, 90 min; max activation, %; actives 0.58% (n = 410,000); AID 652048; in the data active = max activation above about 30%
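Agonist mode: compounds and dopamine controls were applied to plated cells for 90 min at 37 degrees C after an overnight attachment at 1500 cells/well. Luminescent read-out followed 30 - 60 minutes at room temperature with DiscoveRx detection reagent.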
D1 antag: antagonists of human D1 dopamine receptor; P21728; HEK293 TREx D1 cells, calcium flux, dopamine EC80; hits give low values; activity change, negative = inhibition, % at 10 µM; actives 3.2% (n = 360,000); AID 504652; in the data active = activity change below about -30%
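Calcium flux readout: force-coupled, inducible Hek293 Trex D1 line, cells induced overnight at 30 C with tetracycline, dye-loaded 30–90 min at RT. Antagonism scored against EC80 dopamine challenge given 180 s after compound.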
D1 potentiator: human D1 dopamine receptor positive modulation; potentiation, % at 10 µM; AID 504651; P21728; actives 0.036% (n = 360,000); HEK293 TREx D1 cells, calcium flux, dopamine EC20 potentiation; in the data active = potentiation above about 30%
Of the large screens only hits and unclear results are named; the others gave an inactive call; ! = not active in a repeat.

COc1cc(OC)c(C#N)c(S(=O)(=O)Cc2ccccc2)c1	none
Cc1ccc(-c2csc3ncnc(SCC(=O)Nc4nnc(C)s4)c23)cc1	none
CSC1=NS(=O)(=O)c2c(C)nn(C)c2S1	DRD3 antagonist -69
Cc1csc(NC(=O)CSc2nnc(-c3ccoc3C)o2)n1	none
CC(C)C[C@H]1CNC(=S)N1CC1CCN(CCCC2CCCCC2)CC1	DRD3 antagonist -101 (no result: D1 agonist, D1 antag, D1 potentiator)
CCCOc1ccc(C(=O)Nc2sc3c(c2C(=O)OCC)CCCCC3)cc1	D1 antag -31 (no result: DRD3 antagonist)
CC(CNC(=O)c1cc(-c2ccccc2)n[nH]1)c1ccccc1 (stereo unspecified)	D1 antag -51 (no result: DRD3 antagonist)
Cc1cn2c(=O)cc(COc3ccccc3NC(=O)c3ccccc3C)nc2s1	none (no result: DRD3 antagonist)
COc1ccccc1NC(=O)CN1CCCCCC1	none
Cc1c(C)n(Cc2ccc(F)cc2)c2ccc(C(=O)NCCCN3CCOCC3)cc12	DRD3 antagonist inconclusive, D1 antag -37.5
Cc1ccc(-n2c(=O)c3c4c(sc3n(CC(=O)Nc3ccccc3C)c2=O)CCCCC4)cc1C	none (no result: DRD3 antagonist)
OCCC1CN(Cc2ccc3cc(Cl)ccc3n2)CCN1Cc1ccsc1 (stereo unspecified)	DRD3 antagonist inconclusive
COc1ccc(Cl)cc1-c1n[nH]c(=S)n1C1CCCCC1	DRD3 antagonist -59.8
COc1ccc(NC(C)=O)cc1NC(=O)c1cccc(S(=O)(=O)N2CCc3ccccc32)c1	D1 antag -32
COc1ccccc1-c1nnc(C2CCN(S(=O)(=O)c3ccccc3)CC2)o1	none (no result: DRD3 antagonist)
COc1ccc(NC(=O)c2cnc(N3CCCCC3)c3ccccc23)cc1Cl	none (no result: DRD3 antagonist)
Cc1cccc(N2CCN(S(=O)(=O)c3ccc4c(c3)CC(=O)N4C)CC2)c1C	D1 antag -30!
O=C(COc1ccc2c(c1)OCO2)Nc1cccc(F)c1	D1 antag -43.8 (no result: D1 potentiator)
O=C(NCCCN1CCN(c2ccccc2F)CC1)Nc1ccc(F)cc1	DRD3 antagonist inconclusive, D1 antag -78.7
C[C@@H]1CN(CCCn2c3ccccc3c3ccccc32)C[C@H](C)N1	D1 agonist 39.6 (no result: DRD3 antagonist)
S=C(Nc1ccc(Br)cc1)NC1CCCC1	D1 antag -50
c1ccc([C@H]2CN3C(=N2)Sc2ccccc23)cc1	DRD3 antagonist -52 (no result: D1 antag)
NC(=O)c1nsc(C(=O)N(CC(=O)NC2CCCC2)c2cccc(C(F)(F)F)c2)c1N	none
COc1ccccc1Nc1c2c(nc3ccc(NC(=O)c4ccc(N(C)C)cc4)cc13)CCCC2	none (no result: DRD3 antagonist)
CCC1Oc2ccccc2N(CC(=O)NCc2ccccc2)C1=O (stereo unspecified)	none (no result: DRD3 antagonist)
CC(SCc1ccccc1)C(=O)Nc1ccc(F)cc1 (stereo unspecified)	none
COc1cccc(N2CCN(C(=O)Cn3nc(C)n4c(cc5c(OC)cccc54)c3=O)CC2)c1	none (no result: DRD3 antagonist)
O=C(CSc1nc2c([nH]c3ccccc32)c(=O)n1-c1ccc(Cl)cc1)N1CCOCC1	none (no result: DRD3 antagonist)
CCOc1ccc(S(=O)(=O)N(CCO)CCO)cc1-c1nc2c(C(C)(C)C)nn(C)c2c(=O)[nH]1	D1 potentiator 30
O=Cc1c(Cl)nc2ccccn2c1=O	DRD3 antagonist -66.7
CCN(CC)CCNC(=O)c1ccc(N2CCCCC2)c(NS(=O)(=O)c2ccc(C)cc2)c1	DRD3 antagonist -81.6
CC(=O)Nc1ccc(NC(=O)CCS(=O)(=O)c2ccc3c(c2)CC(=O)N3C)cc1	none (no result: DRD3 antagonist)
Cc1ccc(C(CC(=O)Nc2ccc(C)cc2C)N2Cc3ccccc3C2=O)cc1 (stereo unspecified)	none (no result: DRD3 antagonist)
O=C(NN1CCCCC1)c1cccc(COc2ccc(Cl)cc2)c1	D1 antag -30.7
CC(C)(Oc1ccc(Cl)cc1)C(=O)NCC(c1ccco1)N1CCCCC1 (stereo unspecified)	none
CCS(=O)(=O)c1nn2c(N)c(/C=C3/C=CC(=O)C(OC)=C3)c(=O)nc2s1	D1 agonist 31
Cc1ccc(CCNC(=O)c2cc3n(n2)CCCN(Cc2ccc(C)cc2)C3=O)cc1	none (no result: DRD3 antagonist)
COCCn1c(C)cc(C2=NNC(=Nc3ccc(OC)cc3)SC2)c1C	none
O=C(COc1cccnc1[N+](=O)[O-])N1CCN(S(=O)(=O)c2ccccc2)CC1	none
CCCCOc1cccc(C2C(C(=O)c3ccc(C)o3)=C(O)C(=O)N2c2nnc(C)s2)c1 (stereo unspecified)	none
CCn1cc(SCC(=O)Nc2cc(C)on2)c2ccccc21	DRD3 antagonist -89
CC(C)CC1NC(=O)c2cc3ccccc3cc2-n2c1nc1ccc(F)cc1c2=O (stereo unspecified)	DRD3 antagonist -57.9 (no result: D1 agonist, D1 antag, D1 potentiator)
O=C(COc1ccc([N+](=O)[O-])cc1)Nc1ccc(NC(=O)c2ccccc2)cc1	none
N#C/C(=C/c1ccc(-c2ccc(S(N)(=O)=O)cc2)o1)C(=O)Nc1ccccc1	none
CCn1c(CN2CCOCC2)nc2cc(NC(=O)c3ccc([N+](=O)[O-])cc3)ccc21	none (no result: DRD3 antagonist)
CC[C@@]1([C@@H]2O[C@@H]([C@H]3O[C@@](O)(CO)[C@H](C)C[C@@H]3C)C[C@@H]2C)CC[C@H]([C@]2(C)CC[C@]3(C[C@H](O)[C@@H](C)[C@@H]([C@@H](C)[C@@H](OC)[C@H](C)C(=O)O)O3)O2)O1 (stereo in doubt)	D3 ag 75.0! (no result: D1 agonist, DRD3 antagonist, D1 antag, D1 potentiator)
Cc1cc2c(s1)c1cnn(Cc3cc(F)ccc3C)c(=O)c1n2C	none (no result: DRD3 antagonist, D3 ag)
COc1ccc2c(c1)c1c(c(=O)n(Cc3ccccc3)c(=O)n1Cc1ccccc1)n2C	none (no result: DRD3 antagonist)
C=C1CCC2[C@](C)(CO)[C@H](O)CC[C@@]2(C)[C@@H]1/C=C/C1=CCOC1=O (stereo partly specified)	D1 antag -66
CCN(CC)CCNC(=O)c1ccc(NC(=O)c2cccc(S(=O)(=O)N3CCCCCC3)c2)cc1	none (no result: D1 agonist, D1 antag, D1 potentiator)
CN(C)S(=O)(=O)c1cc(NC(=O)COC(=O)Cc2ccc(Cl)cc2Cl)ccc1Cl	none
FC(F)(F)c1cc(CCN2CCNC[C@@H]2c2ccccc2)cc(C(F)(F)F)c1	none (no result: D1 agonist, D1 antag, D1 potentiator)
COc1cccc(CCNC(=O)c2ccc(Cn3c(SCc4ccccc4)nc4cccnc43)cc2)c1	none (no result: DRD3 antagonist)
Cc1cc(C)c(CN2C(=O)c3ccccc3S(=O)(=O)c3ccc(C(=O)OCC4CCCO4)cc32)c(C)c1 (stereo unspecified)	none (no result: DRD3 antagonist)
CCOc1ccc(CN2CCC(Cc3ccccc3)CC2)cc1	DRD3 antagonist inconclusive, D1 antag -31.0
CCNc1nc(Oc2ccc(C(=O)OCC)cc2)nc(SC)n1	none
COc1ccccc1Cc1c(-c2ccco2)nc2cc(C)c(Br)c(C)n12	DRD3 antagonist -107 (no result: D1 agonist, D1 antag, D1 potentiator)
CC(C)(C)c1nnc(N/N=C/c2cc(Br)ccc2O)n(N)c1=O	D3 ag 57
CCNS(=O)(=O)c1ccc(NC(=O)Nc2cc(C)ccc2OC)cc1	D1 antag -37
Cc1ccc(C)c(N2CCN(C(=O)C(C)n3c(C)c4cnn(-c5ccccc5)c(=O)c4c3C)CC2)c1 (stereo unspecified)	none (no result: DRD3 antagonist)
CCNC(=S)N(Cc1cc2cc(C)cc(C)c2[nH]c1=O)C1CCCC1	D1 antag -47
COc1ccccc1Cn1c(C)c(C(=O)NCc2cccc(C)c2)sc1=O	DRD3 antagonist -57 (no result: D1 agonist, D1 antag, D1 potentiator)
CCn1c(CNc2cccc(Cl)c2)nnc1SCC(=O)OC1CCCCC1	D1 agonist 36, D1 antag -43
CCN(C(=O)C1CCN(S(=O)(=O)c2ccc3c(c2)oc(=O)n3C)CC1)c1cccc(C)c1	D1 antag -39 (no result: D1 potentiator)
COc1ccc(NC(=O)N(C2CCCCC2)C(C)c2ccco2)c(OC)c1 (stereo unspecified)	D1 antag -78.0
CC(C)Cn1c(N)c(C(=O)COC(=O)C2CC(=O)N(Cc3ccccc3Cl)C2)c(=O)n(C)c1=O (stereo unspecified)	D3 ag 39
O=C1CSC(=Nc2cccc(Cl)c2Cl)N1Cc1cccnc1	D1 antag -34.8
CCOC(=O)Cn1c(=O)oc2cc(S(=O)(=O)Nc3ccc(F)cc3)ccc21	D1 agonist 77, D1 antag -66
